These results are taken from PubChem BioAssay (Tox21).

Assay [1] is described as follows: qHTS assay for small molecule agonists of the p53 signaling pathway (AID 651631; calls by dose curve; further: nearly all actives have a fitted effect of over 15% in size; further: potency means the concentration at half of the fitted maximal effect). The procedure, abridged: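 HCT-116 cells carrying a stable p53 response element–beta-lactamase reporter were plated, rested 5 h at 37 °C, then exposed to compound in DMSO for 16 h at 37 °C; reporter activity was read as FRET substrate fluorescence after 2 h at room temperature.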
Assay [2] in a line: qHTS assay for small molecules that induce genotoxicity in human embryonic kidney cells expressing luciferase-tagged ATAD5 (AID 651632). Further: nearly all actives have a fitted effect of over 15% in size. Further: potency means the concentration at half of the fitted maximal effect. The procedure, abridged:
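Concentration-response screen for ATAD5 upregulation in HEK293T luciferase reporter cells; 16 hr treatment at 37C, then luminescence after 30 min with Amplite at room temperature.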

Assay [3] can be described thus: qHTS assay for small molecule agonists of the p53 signaling pathway - cell viability (AID 651633; calls by dose curve; further: nearly all actives have a fitted effect of over 30% in size; further: potency means the concentration at half of the fitted maximal effect). The procedure, abridged: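 p53RE-bla cells, seeded at 4,000 per well and rested 5 h at 37 C/5% CO2, received compounds in DMSO for 16 h at 37 C. CellTiter-Glo was then added, and luminescence was read after 30 min at room temperature to gauge cytotoxicity.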
A short description of assay [4]: qHTS assay for small molecules that induce genotoxicity in human embryonic kidney cells expressing luciferase-tagged ATAD5 - cell viability (AID 651634; calls by dose curve; further: nearly all actives have a fitted effect of over 25% in size; further: potency means the concentration at half of the fitted maximal effect). The procedure, abridged:
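15.5 hr compound or vehicle exposure of HEK293T cells expressing luciferase-tagged ATAD5 at 37C; live-cell protease activity is read by fluorescence after 30 min of CellTiter-Fluor.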

Assay [5] in a line: qHTS assay for small molecule disruptors of the mitochondrial membrane potential - cell viability (AID 720634; calls by dose curve;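 further: human HepG2 liver cancer cells; series mostly up to about 83 µM; nearly all actives have a fitted effect of over 20% in size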). The procedure, abridged:
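In this qHTS format, HepG2 cells plated overnight were pinned with compound, incubated 1 hr, and assayed for ATP luminescence with CellTiter-Glo after m-MPI dye addition.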

The nature of assay [6]: qHTS assay to test for compound auto fluorescence at 590 nm (red) in HepG2 cells (AID 720674). The procedure, abridged: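 Intrinsic compound fluorescence in the red window (Ex/Em 540/590 nm) is measured in attached HepG2 cells exposed for 1 hr, DMSO vehicle as baseline, benchmarked to Rose Bengal sodium.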
A short description of assay [7]: qHTS assay to test for compound auto fluorescence at 535 nm (green) in HepG2 cells (AID 720675).
Assay [8] can be described thus: qHTS assay to test for compound auto fluorescence at 460 nm (blue) in HEK293 cells (AID 720678). The procedure, abridged: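 HEK293 cells (2,000/well, medium with 10% dialyzed FBS) attached 4-5 hr, then exposed to compound overnight at 37C, 5% CO2. Blue fluorescence read at 405/460 nm, with triamterene as reference fluorophore.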
A short description of assay [9]: qHTS assay to test for compound auto fluorescence at 590 nm (red) in HEK293 cells (AID 720679). The procedure, abridged: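 HEK293 cells (2,000/well, 10% dialyzed FBS) attached 4-5 hr, then dosed with compound or DMSO and incubated overnight at 37C, 5% CO2. Red fluorescence read at 540/590 nm, Rose Bengal sodium as reference fluorophore.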
A short description of assay [10]: qHTS assay for small molecule disruptors of the mitochondrial membrane potential (AID 720635). Further: potency means the concentration at half of the fitted maximal effect. The procedure, abridged: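 HepG2 cells (2,000/well) attached overnight at 37C, then took compound for 1 hr at 37C, 5% CO2. Mito-MPS dye was added for 30 min; fluorescence was read at 490/535 nm (monomers) and 540/590 nm (aggregates).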

Molecules are shown by their SMILES. Where “and” joins values, the source holds several entries; their conditions need not be identical. Equal values may be shown once. Inconclusive results are not listed. Calls of active or inactive are those of the source. Unless noted, the call rests on the fitted dose curve; in most records, active means well fitted curve in the direction sought with a large enough effect in the repeat runs; inconclusive means weak or mixed curves; inactive means no such curve, though single readings can be large; an effect the other way counts as inactive or inconclusive.

Consider `O=S(=O)(O)CCCS(=O)(=O)O`, for which the Potency result in assay [1], in [2], in assay [3], in [4], in [5] and in assay [6] was “inactive” in each case. Further, the Potency result in assay [7], in assay [8] and in [9] was “inactive” each time.
Turning to `C[C@]12CC[C@@H]3c4ccc(OS(=O)(=O)O)cc4CC[C@H]3[C@@H]1CCC2=O`, the Potency result in assay [1], in [2], in assay [3], in assay [4], in [5] and in [6] was “inactive” in each case. For the same compound, the Potency entry in assay [7], in assay [8] and in [9] was “inactive” throughout.
In the case of `O=C(CO)[C@@H](O)[C@H](O)[C@@H](O)C(=O)O`, the Potency entry in assay [1], in assay [2], in [3], in assay [4], in assay [5] and in [6] was “inactive” in each case. For the same compound, the Potency entry in [7], in [8] and in [9] was “inactive” throughout.
For the compound `CN1[C@@H]2CCC[C@H]1CC(NC(=O)c1nn(C)c3ccccc13)C2` (stereo partly specified), the Potency result in [1], in assay [2], in assay [3], in assay [4], in [5] and in [10] was “inactive” each time. For the same compound, the Potency entry in assay [7], in assay [8] and in assay [9] was “inactive” in each case.
Turning to `CN[C@@H]1CCc2[nH]c3ccc(C(N)=O)cc3c2C1`, the Potency result in [1], in assay [2], in assay [3], in assay [4], in assay [5] and in assay [10] was “inactive” in each case. Also, the Potency result in assay [6], in [7], in [8] and in assay [9] was “inactive” in each case.
For the compound `CCOC(=O)[C@H](CCc1ccccc1)N[C@@H](C)C(=O)N1CC2(C[C@H]1C(=O)O)SCCS2`, the Potency result in assay [1], in assay [2], in [3], in assay [4], in [5] and in assay [10] was “inactive” in each case. The Potency entry in assay [7], in [8] and in [9] was “inactive” throughout.
`COc1ccc2c(=O)c(C)c(-c3ccccc3)oc2c1CN(C)C`: the Potency result in assay [1], in assay [2], in assay [3], in assay [4], in assay [5] and in assay [10] was “inactive” in each case. Besides, the Potency entry in [7], in [8] and in assay [9] was “inactive” in each case.
With `O=C1O[C@H]2[C@H](O)[C@@H]1OC(O)[C@H]2O` (stereo partly specified), the Potency entry in assay [1], in assay [2], in assay [3], in assay [4], in [5] and in assay [10] was “inactive” each time. For the same compound, the Potency entry in assay [6], in assay [7], in assay [8] and in assay [9] was “inactive” each time.
In the case of `CN(CC(=O)N1CCOCC1)Cc1c(Cl)cccc1NC(=O)c1ccccc1`, the Potency result in assay [1], in assay [2], in [3], in [4], in assay [5] and in assay [6] was “inactive” each time. Moreover, the Potency result in [7], in [8] and in [9] was “inactive” throughout.
As for `COC(=O)[C@H]1[C@H]2C[C@@H]3c4[nH]c5cc(OC)ccc5c4CCN3C[C@H]2C[C@H](OC)[C@@H]1OC`, the Potency result in [1], in assay [2], in assay [3], in assay [4], in [5] and in assay [10] was “inactive” in each case. Besides, the Potency entry in assay [6], in [7] and in assay [9] was “inactive” throughout.
For the compound `Nc1ccn(C[C@@H](CO)OCP(=O)(O)O)c(=O)n1`, the Potency result in assay [1], in assay [2], in [3], in [4], in [5] and in assay [10] was “inactive” in each case. Also, the Potency result in [7], in [8] and in [9] was “inactive” each time.
On to `COc1ccc(CCNC[C@H](O)c2ccc(O)cc2)cc1OC`, for which the Potency entry in assay [1], in assay [2], in assay [3], in assay [4], in [5] and in assay [6] was “inactive” in each case. The Potency entry in assay [7], in assay [8] and in [9] was “inactive” throughout.
Turning to `NCc1ccccc1CC(=O)N[C@@H]1C(=O)N2C(C(=O)O)=C(CSc3nnnn3CC(=O)O)CS[C@H]12`, the Potency entry in assay [1], in assay [2], in assay [3], in [4], in [5] and in [6] was “inactive” in each case. Moreover, the Potency result in assay [7], in [8] and in assay [9] was “inactive” each time.
`C#CCC(Cc1cnc2nc(N)nc(N)c2n1)c1ccc(C(=O)N[C@@H](CCC(=O)O)C(=O)O)cc1` (stereo partly specified): the Potency in assay [1] was 266 nM (active); in [3], 266 nM (active); in assay [4] it was 211 nM (active). Moreover, the Potency entry in assay [2], in [5], in assay [10], in assay [6], in assay [7] and in [9] was “inactive” throughout.
`CC(=O)[C@]1(O)Cc2c(O)c3c(c(O)c2[C@@H](O[C@H]2C[C@H](N)[C@H](O)[C@H](C)O2)C1)C(=O)c1c(O)cccc1C3=O`: the Potency was 944 nM (active) and 2.37 µM (active) in [1]; 750 nM (active) and 944 nM (active) in [2]; 10.6 µM (active) and 11.9 µM (active) in assay [4]; 441 nM (active) and 5.31 µM (active) in assay [10]. The Potency result in assay [3], in assay [5], in [6], in assay [8] and in assay [9] was “inactive” each time.
As to `CCCCCCCCCCCCCCCC(=O)OC[C@@H](COP(=O)([O-])OCC[N+](C)(C)C)OC(=O)CCCCCCCCCCCCCCC`, the Potency entry in assay [1], in assay [2], in assay [3], in assay [4], in assay [5] and in assay [10] was “inactive” in each case. For the same compound, the Potency entry in assay [7], in [8] and in assay [9] was “inactive” throughout.
`Cc1cc(-n2c(=O)[nH]c(=O)n(C)c2=O)ccc1Oc1ccc(S(=O)(=O)C(F)(F)F)cc1`: the Potency result in assay [1], in [2], in assay [3], in assay [4], in assay [5] and in [10] was “inactive” each time. Besides, the Potency entry in [6], in assay [7], in [8] and in assay [9] was “inactive” throughout.
Take `OC(CN1CCCCC1)c1cc(-c2ccccc2)on1` (stereo unspecified): the Potency result in [1], in assay [2], in assay [3], in assay [4], in assay [5] and in assay [10] was “inactive” in each case. The Potency entry in [6], in assay [7], in assay [8] and in assay [9] was “inactive” in each case.
As for `CCC(C)(C)OC(=O)N[C@@H](Cc1c[nH]c2ccccc12)C(=O)N[C@@H](CCSC)C(=O)N[C@@H](CC(=O)O)C(=O)N[C@@H](Cc1ccccc1)C(N)=O`, the Potency entry in assay [1], in [2], in assay [3], in [4], in assay [5] and in assay [10] was “inactive” each time. Also, the Potency result in [6], in [8] and in assay [9] was “inactive” in each case.
`CCN(CC)CCOC(=O)c1ccc(N)cc1Cl`: the Potency entry in assay [1], in assay [2], in [3], in assay [4], in [5] and in assay [10] was “inactive” throughout. Moreover, the Potency entry in assay [6], in assay [7], in assay [8] and in [9] was “inactive” throughout.
Consider `CCCC(CCC)C(N)=O`, for which the Potency entry in assay [1], in [2], in [3], in [4], in [5] and in assay [10] was “inactive” throughout. Also, the Potency result in assay [7], in assay [8] and in assay [9] was “inactive” throughout.
Take `c1cnc2cc3c(cc2n1)[C@@H]1CNC[C@H]3C1`: the Potency entry in assay [1], in assay [2], in [3], in assay [4], in assay [5] and in assay [10] was “inactive” throughout. The Potency result in assay [6], in assay [7], in assay [8] and in assay [9] was “inactive” in each case.
For `CNCC(O)c1ccc(OC(=O)C(C)(C)C)c(OC(=O)C(C)(C)C)c1` (stereo unspecified), the Potency result in assay [1], in assay [2], in [3], in assay [4], in [5] and in assay [6] was “inactive” each time. Besides, the Potency entry in assay [7], in assay [8] and in assay [9] was “inactive” throughout.
Regarding `O=C(O[C@H]1CN2CCC1CC2)N1CCc2ccccc2[C@@H]1c1ccccc1`, the Potency result in [1], in assay [2], in [3], in [4], in [5] and in [6] was “inactive” in each case. Also, the Potency result in [7], in [8] and in [9] was “inactive” in each case.
Take `CC[C@@H](C(=O)O)[C@@H]1O[C@@H]([C@@H](C)[C@H](O)[C@H](C)C(=O)[C@H](CC)[C@H]2O[C@]3(C=C[C@@H](O)[C@]4(CC[C@@](C)([C@H]5CC[C@](O)(CC)[C@H](C)O5)O4)O3)[C@H](C)C[C@@H]2C)[C@@H](C)C[C@@H]1C`: the Potency in assay [1] is 3760 nM (active); in assay [4] it was 1880 nM (active). Also, the Potency result in assay [2], in assay [3], in [5], in [6], in assay [7] and in assay [8] was “inactive” in each case. For the same compound, the Potency entry in [9] is “inactive”.
